A short description of experiment [1]: Wnt pathway potentiators raising nuclear beta-catenin – imaging, WNT3A-conditioned medium, mouse C2C12, NPC library, primary screen (AID 1117326; in the data active = nuclear beta-catenin stimulation mostly above about 4.2%, no sharp cut-off; inactive = mostly below about 10%; also: reference of the scale not given here). Conditions: stronger effect = higher value.
Experiment [2] in a line: stimulators of insulin release from INS-1E, primary screen, cell-based, 5 mM glucose, NPC library (AID 1117329;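 active = compound raises insulin release from rat beta cells at 5 mM glucose, no numeric limit stated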; also: reference of the scale not given here). Conditions: rat INS-1E insulin secretion, at 10 µM, stronger effect = higher value.
A short description of experiment [3]: growth inhibition of GSK3B-pretreated HCT116 cells – cell-based, CellTiter-Glo, 0.2 to 20 µM (AID 1117336;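 active = compounds lowering colon cancer cell viability after pretreatment blocking the GSK3B kinase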). To be noted: HCT116 viability after GSK3B inhibitor, at 20 µM, stronger effect = higher value. A general note: Cellular ATP, detected with luciferase, serves as a proxy for viable cell number.
The nature of experiment [4]: inhibition of endothelial tube formation, primary screen, imaging, VEGF stimulated, CD31 staining, tube area, NPC library (AID 1117340). Conditions: VEGF-stimulated ADSC/ECFC co-culture, at 10 µM, stronger effect = higher value.
A short description of experiment [5]: GLP1 release stimulators, primary, NCI-H716, NPC library (AID 1117341;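 active = compound raises GLP1 secretion from the human gut endocrine cells, with no numeric limit stated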; also: reference of the scale not given here). To be noted: NCI-H716 cells, at 10 µM, stronger effect = higher value.
Experiment [6] is described as follows: HCT116 colon cancer cell growth inhibition, primary screen, CellTiter-Glo luminescence, NPC library (AID 1117342;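 active = compounds that lower survival of HCT116 colon cancer cells in the luminescence readout, no numeric limit stated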). To be noted: at 20 µM (top of the series).
Experiment [7] can be described thus: reduced SW480 viability measured with CellTiter-Glo, NPC library, primary (AID 1117343;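 active = compounds that lower viability of the colon cancer cells in the luminescence readout, with no numeric limit stated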). To be noted: CellTiter-Glo luminescence; at 20 µM (top of the series).
The nature of experiment [8]: NPC library primary testing for decreased DLD-1 cell viability via CellTiter-Glo (AID 1117346;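 active = compounds that lower survival of DLD-1 colon cancer cells in the luminescence readout, no cutoff given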). Conditions: DLD-1 viability, CellTiter-Glo luminescence; at 20 µM (top of the series).

We go through 14 compounds from PubChem BioAssay.

Calls of active or inactive are those of the source.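 The calls were made as follows, unless noted: active = compound that reduces growth-factor-driven endothelial tube area in a mixed cell culture, no cutoff stated; inactive = the rest.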

In the case of `C[N+]1(CC2COC(c3ccccc3)(C3CCCCC3)O2)CCCCC1` (stereo unspecified), the nuclear beta-catenin stimulation in experiment [1] (at 10 µM) is -2.3% (inactive); in experiment [1] (stimulation, at 2 µM) it was -1.4%. Further, in experiment [2], the insulin secretion stimulation was 5% (inactive). The viability decrease in experiment [3] was -13.4% (inactive). Also, the tube area decrease in experiment [4] is 10.1% (inactive). The GLP1 secretion stimulation in experiment [5] was -2.3% (inactive). The inhibition of viability in experiment [6] is 28.7% (inactive). The viability decrease (inhibition) in experiment [7] is 7.6% (inactive); in experiment [8], 3.2% (inactive).

For `COC(=O)CCC(=O)CN`, the nuclear beta-catenin stimulation in experiment [1] (at 10 µM) is -1.5% (inactive); in experiment [1] (stimulation, at 2 µM) it was 0.1%. The insulin secretion stimulation in experiment [2] was 0.4% (inactive). In experiment [3], the viability decrease was 0.2% (inactive). Further, the tube area decrease in experiment [4] was -14.2% (inactive). For the same compound, in experiment [5], the GLP1 secretion stimulation was -0.4% (inactive). Further, in experiment [6], the inhibition of viability was 11.6% (inactive). Besides, the viability decrease (inhibition) in experiment [7] is 24.2% (inactive); in experiment [8], 18.4% (inactive).

Turning to `CCN(CC)CCOc1ccccc1C(=O)CCc1ccccc1`, the nuclear beta-catenin stimulation in experiment [1] (at 10 µM) is -0.8% (inactive); in experiment [1] (stimulation, at 2 µM), -1.7%. Also, the insulin secretion stimulation in experiment [2] is 70% (active). The viability decrease in experiment [3] is 14.5% (inactive). For the same compound, the tube area decrease in experiment [4] is 0.9% (inactive). Moreover, the GLP1 secretion stimulation in experiment [5] was 5.2% (inactive). Also, the inhibition of viability in experiment [6] is 61.9% (active). The figures for the viability decrease (inhibition) in experiment [7] and in experiment [8] were 50.7% (active) and 23.2% (inactive), respectively.

In the case of `O=C1NC2CCCCN2C12CCN(CCCN1c3ccccc3CCc3ccc(Cl)cc31)CC2` (stereo unspecified), the nuclear beta-catenin stimulation in experiment [1] (at 10 µM) is 13.1% (inactive); in experiment [1] (stimulation, at 2 µM), 0.1%. Further, in experiment [2], the insulin secretion stimulation was 3.85% (inactive). Besides, in experiment [3], the viability decrease was 108% (active). The tube area decrease in experiment [4] is 89.4% (active). Further, the GLP1 secretion stimulation in experiment [5] was 13.3% (inactive). In experiment [6], the inhibition of viability is 112% (active). In addition, the viability decrease (inhibition) was 128% (active) in experiment [7] and 101% (active) in experiment [8].

As to `CC1c2ccccc2CN1NC(=O)c1ccc(Cl)c(S(N)(=O)=O)c1` (stereo unspecified), the nuclear beta-catenin stimulation in experiment [1] (at 10 µM) is 1.2% (inactive); in experiment [1] (stimulation, at 2 µM) it was 4.6%. For the same compound, in experiment [2], the insulin secretion stimulation was 1.65% (inactive). In experiment [3], the viability decrease was 26.4% (inactive). Also, the tube area decrease in experiment [4] is -9.7% (inactive). Also, in experiment [5], the GLP1 secretion stimulation is -1.8% (inactive). Moreover, the inhibition of viability in experiment [6] is 1.4% (inactive). The results for the viability decrease (inhibition) in experiment [7] and in experiment [8] were -21.1% (active) and -10.8% (inactive), respectively.

Turning to `O=C(O)CNC(=O)c1ccccc1I`, the nuclear beta-catenin stimulation in experiment [1] (at 10 µM) was -0.5% (inactive); in experiment [1] (stimulation, at 2 µM), 1.7%. The insulin secretion stimulation in experiment [2] was 0.3% (inactive). Further, the viability decrease in experiment [3] was 16% (inactive). In addition, in experiment [4], the tube area decrease was 5.3% (inactive). Moreover, the GLP1 secretion stimulation in experiment [5] was 0.7% (inactive). Also, the inhibition of viability in experiment [6] was 4.1% (inactive). In addition, the values for the viability decrease (inhibition) in experiment [7] and in experiment [8] were 10.4% (inactive) and -17.7% (inactive), respectively.

For the compound `CC(=O)N/N=C/c1ccc([N+](=O)[O-])o1`, the nuclear beta-catenin stimulation in experiment [1] (at 10 µM) is 9.9% (inactive); in experiment [1] (stimulation, at 2 µM), -0.2%. Besides, in experiment [2], the insulin secretion stimulation is -3.3% (inactive). Moreover, in experiment [3], the viability decrease is 16.4% (inactive). Further, the tube area decrease in experiment [4] was 20.9% (inactive). Also, the GLP1 secretion stimulation in experiment [5] was 5.7% (inactive). The inhibition of viability in experiment [6] is 9% (inactive). Further, the viability decrease (inhibition) in experiment [7] was 104% (active); in experiment [8] it was 80.5% (active).

Consider `CCCOC(C(=O)OC1CCN(C)CC1)(c1ccccc1)c1ccccc1`, for which the nuclear beta-catenin stimulation in experiment [1] (at 10 µM) was 0.8% (inactive); in experiment [1] (stimulation, at 2 µM) it was 1.5%. Further, the insulin secretion stimulation in experiment [2] is 0.3% (inactive). The viability decrease in experiment [3] is 54.2% (active). In experiment [4], the tube area decrease was 19.1% (inactive). In experiment [5], the GLP1 secretion stimulation was 21.3% (active). Also, the inhibition of viability in experiment [6] was 84.8% (active). Moreover, the viability decrease (inhibition) was 107% (active) in experiment [7] and 57.7% (active) in experiment [8].

Regarding `C[C@H]1C[C@H]2[C@@H]3CCC4=CC(=O)C=C[C@]4(C)[C@@]3(Cl)[C@@H](O)C[C@]2(C)[C@@]1(O)C(=O)CO`, the nuclear beta-catenin stimulation is 0.9% (inactive) in experiment [1] (at 10 µM) and 0.5% in experiment [1] (stimulation, at 2 µM). Further, the insulin secretion stimulation in experiment [2] was 6.9% (inactive). Moreover, the viability decrease in experiment [3] was -136% (inactive). For the same compound, in experiment [4], the tube area decrease is 14.4% (inactive). For the same compound, the GLP1 secretion stimulation in experiment [5] was -0.3% (inactive). Also, the inhibition of viability in experiment [6] was 15.8% (inactive). Further, the results for the viability decrease (inhibition) in experiment [7] and in experiment [8] were 70.7% (active) and 13.2% (inactive), respectively.

As for `c1ccc(C(O[C@H]2CCCN(CCc3ccc4c(c3)OCO4)C2)c2ccccc2)cc1`, the nuclear beta-catenin stimulation in experiment [1] (at 10 µM) was 0.9% (inactive); in experiment [1] (stimulation, at 2 µM), 1.5%. Also, the insulin secretion stimulation in experiment [2] was 5.45% (inactive). In addition, the viability decrease in experiment [3] is 100% (active). Moreover, the tube area decrease in experiment [4] is -6.8% (inactive). Further, the GLP1 secretion stimulation in experiment [5] is 0.6% (inactive). Further, the inhibition of viability in experiment [6] was 96.3% (active). The viability decrease (inhibition) in experiment [7] is 101% (active); in experiment [8], 90.1% (active).

As to `Cc1ccc2c(n1)Oc1ccc(C(C)C(=O)OCC(=O)N(C)C)cc1C2` (stereo unspecified), the nuclear beta-catenin stimulation in experiment [1] (at 10 µM) was 0.6% (inactive); in experiment [1] (stimulation, at 2 µM), -2.8%. The insulin secretion stimulation in experiment [2] is 1.8% (inactive). The viability decrease in experiment [3] was 28.6% (inactive). Further, in experiment [4], the tube area decrease is -10% (inactive). The GLP1 secretion stimulation in experiment [5] is 3.6% (inactive). The inhibition of viability in experiment [6] is 20.4% (inactive). Besides, the viability decrease (inhibition) was -3.8% (inactive) in experiment [7] and -1.1% (inactive) in experiment [8].

As for `CC(=O)N(CC(=O)N(C)C)c1ccccc1`, the nuclear beta-catenin stimulation in experiment [1] (at 10 µM) is -1.1% (inactive); in experiment [1] (stimulation, at 2 µM) it was 3.8%. Further, in experiment [2], the insulin secretion stimulation was -0.5% (inactive). In addition, the viability decrease in experiment [3] was -5.9% (inactive). Besides, the tube area decrease in experiment [4] is 3.9% (inactive). Also, in experiment [5], the GLP1 secretion stimulation is -1.1% (inactive). Further, in experiment [6], the inhibition of viability is -4.93% (inactive). For the same compound, the viability decrease (inhibition) was 36.7% (inactive) in experiment [7] and -21.1% (inactive) in experiment [8].

Regarding `Cc1c(F)cc2c(=O)c(C(=O)O)cn3c2c1CCC3C` (stereo unspecified), the nuclear beta-catenin stimulation in experiment [1] (at 10 µM) was 1.9% (inactive); in experiment [1] (stimulation, at 2 µM) it was 1.5%. Also, in experiment [2], the insulin secretion stimulation was -1.9% (inactive). The viability decrease in experiment [3] is -181% (inactive). Further, in experiment [4], the tube area decrease was -28% (inactive). Also, in experiment [5], the GLP1 secretion stimulation was 1.5% (inactive). Also, in experiment [6], the inhibition of viability was 0.65% (inactive). In addition, the viability decrease (inhibition) in experiment [7] is -16.3% (inactive); in experiment [8], -3% (inactive).

`CCCC(CCC)C(N)=O`: the nuclear beta-catenin stimulation in experiment [1] (at 10 µM) is -0.9% (inactive); in experiment [1] (stimulation, at 2 µM) it was -1%. Also, the insulin secretion stimulation in experiment [2] was 2% (inactive). Further, the viability decrease in experiment [3] was 1.8% (inactive). The tube area decrease in experiment [4] is -17.7% (inactive). Besides, the GLP1 secretion stimulation in experiment [5] is 16.4% (inactive). Also, the inhibition of viability in experiment [6] was 16.3% (inactive). For the same compound, the viability decrease (inhibition) in experiment [7] is 25.7% (inactive); in experiment [8], 22.3% (inactive).
